Results reported in the supplement of paper PMC3545927.
The list shows a part of the results. The hit rate among all sequences tested is not known here.

Biological target: furin, P09958
Assay: furin cleavage Z-score vs untreated control; higher = more cleavage, active = 3.5 or more, inactive = 1 or less, 8 variable residues between constant flanks
In short: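 Cleavage by purified furin was measured on 8-mer peptides fused to a cDNA oligonucleotide and held on magnetic beads by their N-terminus. Reactions (0.01 ml, 1:10 enzyme:substrate) ran 7.5, 15 or 30 min in 50 mM HEPES pH 7.5 with CaCl2 and NaCl. Released DNA was adapter-tagged by PCR and sequenced, with read counts giving abundance. Log counts versus furin-free reactions were lowess-adjusted and scaled by median absolute deviation to give the cleavage Z-score.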

furin, P09958, sequence (P09958 whole entry): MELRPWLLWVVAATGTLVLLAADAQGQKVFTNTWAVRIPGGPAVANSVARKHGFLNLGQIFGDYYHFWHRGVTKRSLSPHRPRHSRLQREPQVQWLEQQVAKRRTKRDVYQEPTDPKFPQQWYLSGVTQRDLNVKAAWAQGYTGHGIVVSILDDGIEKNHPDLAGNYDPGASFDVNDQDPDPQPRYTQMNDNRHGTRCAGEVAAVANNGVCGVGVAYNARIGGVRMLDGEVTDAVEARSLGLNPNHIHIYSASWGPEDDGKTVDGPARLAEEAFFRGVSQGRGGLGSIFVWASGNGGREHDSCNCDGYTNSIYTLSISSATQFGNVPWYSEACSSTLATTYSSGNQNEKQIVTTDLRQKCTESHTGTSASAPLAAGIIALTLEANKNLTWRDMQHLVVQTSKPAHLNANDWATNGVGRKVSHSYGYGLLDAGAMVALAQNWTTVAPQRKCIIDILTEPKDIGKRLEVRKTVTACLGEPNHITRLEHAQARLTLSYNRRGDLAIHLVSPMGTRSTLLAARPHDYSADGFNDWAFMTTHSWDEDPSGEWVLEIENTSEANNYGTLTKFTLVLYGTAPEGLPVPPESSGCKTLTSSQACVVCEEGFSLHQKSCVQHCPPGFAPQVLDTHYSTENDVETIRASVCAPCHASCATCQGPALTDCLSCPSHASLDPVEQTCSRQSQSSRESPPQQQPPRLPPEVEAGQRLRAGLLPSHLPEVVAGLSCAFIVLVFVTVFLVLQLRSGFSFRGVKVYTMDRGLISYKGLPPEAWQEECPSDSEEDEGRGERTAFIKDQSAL

## CAAGIAYFSMAGNASASA [HC339]
7.5 min
  furin cleavage Z-score: -0.0596 (inactive)
15 min
  furin cleavage Z-score: 0.534 (inactive)
30 min
  furin cleavage Z-score: -0.966 (inactive)

## CAQGNRWRRSAGNASASA [FS-139]
7.5 min
  furin cleavage Z-score: 14.1 (active)
15 min
  furin cleavage Z-score: 13 (active)
30 min
  furin cleavage Z-score: 9.79 (active)

## CAGGSRWRRSAGNASASA [FS-124]
7.5 min
  furin cleavage Z-score: 6.79 (active)
15 min
  furin cleavage Z-score: 5.09 (active)
30 min
  furin cleavage Z-score: 5.21 (active)

## CAITYSTYGKAGNASASA [HC806]
7.5 min
  furin cleavage Z-score: 0.0361 (inactive)
15 min
  furin cleavage Z-score: -1.76 (inactive)
30 min
  furin cleavage Z-score: 1.03

## CAAVPRLRRDAGNASASA [FS-644]
7.5 min
  furin cleavage Z-score: 11.8 (active)
15 min
  furin cleavage Z-score: 12.1 (active)
30 min
  furin cleavage Z-score: 8.75 (active)

## CAAGQRLRRDAGNASASA [FS-395]
7.5 min
  furin cleavage Z-score: 12 (active)
15 min
  furin cleavage Z-score: 10.2 (active)
30 min
  furin cleavage Z-score: 8.42 (active)

## CACVPRMRRPAGNASASA [FS-753]
7.5 min
  furin cleavage Z-score: 0.288 (inactive)
15 min
  furin cleavage Z-score: -2.19 (inactive)
30 min
  furin cleavage Z-score: 0.777 (inactive)

## CAAVGRAGRDAGNASASA [FS-11]
7.5 min
  furin cleavage Z-score: 0.567 (inactive)
15 min
  furin cleavage Z-score: 1.42
30 min
  furin cleavage Z-score: 0.637 (inactive)

## CAGDVVCCSMAGNASASA [HC2116]
7.5 min
  furin cleavage Z-score: 0.0391 (inactive)
15 min
  furin cleavage Z-score: -0.825 (inactive)
30 min
  furin cleavage Z-score: -0.011 (inactive)

## CAVVCASMSYAGNASASA [HC81]
7.5 min
  furin cleavage Z-score: 0.42 (inactive)
15 min
  furin cleavage Z-score: 1.25
30 min
  furin cleavage Z-score: -0.0546 (inactive)

## CAVLVGGVLAAGNASASA [HC991]
7.5 min
  furin cleavage Z-score: -0.269 (inactive)
15 min
  furin cleavage Z-score: -2.26 (inactive)
30 min
  furin cleavage Z-score: -1.24 (inactive)

## CAVLVVLLLFAGNASASA [HC346]
7.5 min
  furin cleavage Z-score: -1.01 (inactive)
15 min
  furin cleavage Z-score: -0.224 (inactive)
30 min
  furin cleavage Z-score: -0.108 (inactive)

## CASQRRKRRAAGNASASA [FS-381]
7.5 min
  furin cleavage Z-score: 6.33 (active)
15 min
  furin cleavage Z-score: 6.94 (active)
30 min
  furin cleavage Z-score: 4.52 (active)

## CAKSYRKRRAAGNASASA [FS-47]
7.5 min
  furin cleavage Z-score: 9.96 (active)
15 min
  furin cleavage Z-score: 10.6 (active)
30 min
  furin cleavage Z-score: 7.5 (active)

## CAGAPLGGAAAGNASASA [HC231]
7.5 min
  furin cleavage Z-score: -0.433 (inactive)
15 min
  furin cleavage Z-score: -0.224 (inactive)
30 min
  furin cleavage Z-score: -0.596 (inactive)

## CAVLVRKRRAAGNASASA [FS-1178]
7.5 min
  furin cleavage Z-score: 12 (active)
15 min
  furin cleavage Z-score: 12.9 (active)
30 min
  furin cleavage Z-score: 8.97 (active)

## CAGGPRKRRAAGNASASA [FS-26]
7.5 min
  furin cleavage Z-score: 5.06 (active)
15 min
  furin cleavage Z-score: 5.01 (active)
30 min
  furin cleavage Z-score: 3.88 (active)

## CAEQVTSTWVAGNASASA [HC2182]
7.5 min
  furin cleavage Z-score: 1.33
15 min
  furin cleavage Z-score: -1.99 (inactive)
30 min
  furin cleavage Z-score: 0.572 (inactive)

## CAVVCCSSSYAGNASASA [HC2057]
7.5 min
  furin cleavage Z-score: 0.153 (inactive)
15 min
  furin cleavage Z-score: -0.457 (inactive)
30 min
  furin cleavage Z-score: -1.02 (inactive)

## CAVPRRPARAAGNASASA [FS-150]
7.5 min
  furin cleavage Z-score: 9.11 (active)
15 min
  furin cleavage Z-score: 8.34 (active)
30 min
  furin cleavage Z-score: 7.62 (active)

## CALPRRPARSAGNASASA [FS-1231]
7.5 min
  furin cleavage Z-score: 5.68 (active)
15 min
  furin cleavage Z-score: 6.25 (active)
30 min
  furin cleavage Z-score: 4.95 (active)

## CADLGRPARSAGNASASA [FS-1447]
7.5 min
  furin cleavage Z-score: -0.204 (inactive)
15 min
  furin cleavage Z-score: -0.114 (inactive)
30 min
  furin cleavage Z-score: 1.88

## CARLRKQARAAGNASASA [FS-2711]
7.5 min
  furin cleavage Z-score: 0.606 (inactive)
15 min
  furin cleavage Z-score: 1.95
30 min
  furin cleavage Z-score: 3

## CAVPESDAAAAGNASASA [HC1128]
7.5 min
  furin cleavage Z-score: -0.849 (inactive)
15 min
  furin cleavage Z-score: -1.42 (inactive)
30 min
  furin cleavage Z-score: -1.68 (inactive)

## CAVKPRPARSAGNASASA [FS-1499]
7.5 min
  furin cleavage Z-score: 10.9 (active)
15 min
  furin cleavage Z-score: 11.1 (active)
30 min
  furin cleavage Z-score: 7.25 (active)

## CAVTPCAAEEAGNASASA [HC1376]
7.5 min
  furin cleavage Z-score: -0.828 (inactive)
15 min
  furin cleavage Z-score: -1.48 (inactive)
30 min
  furin cleavage Z-score: -0.78 (inactive)

## CARFPRTWWQAGNASASA [FS-1949]
7.5 min
  furin cleavage Z-score: 0.217 (inactive)
15 min
  furin cleavage Z-score: -0.0617 (inactive)
30 min
  furin cleavage Z-score: 0.886 (inactive)

## CARFKRQTSYAGNASASA [FS-2923]
7.5 min
  furin cleavage Z-score: 8.28 (active)
15 min
  furin cleavage Z-score: 8.05 (active)
30 min
  furin cleavage Z-score: 8.39 (active)

## CAVVCCMMSYAGNASASA [HC108]
7.5 min
  furin cleavage Z-score: 0.208 (inactive)
15 min
  furin cleavage Z-score: 0.787 (inactive)
30 min
  furin cleavage Z-score: 1.59

## CAVVCCSTSYAGNASASA [HC2058]
7.5 min
  furin cleavage Z-score: 1.72
15 min
  furin cleavage Z-score: 0.804 (inactive)
30 min
  furin cleavage Z-score: 2.04

## CARFPRAYSYAGNASASA [FS-2924]
7.5 min
  furin cleavage Z-score: -0.296 (inactive)
15 min
  furin cleavage Z-score: 0.732 (inactive)
30 min
  furin cleavage Z-score: 4.36 (active)

## CARLDRSYSYAGNASASA [FS-2986]
7.5 min
  furin cleavage Z-score: 0.288 (inactive)
15 min
  furin cleavage Z-score: -0.0412 (inactive)
30 min
  furin cleavage Z-score: -1.47 (inactive)

## CASTPCSAHPAGNASASA [HC2579]
7.5 min
  furin cleavage Z-score: -0.671 (inactive)
15 min
  furin cleavage Z-score: 0.373 (inactive)
30 min
  furin cleavage Z-score: 0.672 (inactive)

## CARFPRAAHPAGNASASA [FS-2139]
7.5 min
  furin cleavage Z-score: 3.15
15 min
  furin cleavage Z-score: 2.75
30 min
  furin cleavage Z-score: 4.11 (active)

## CAVVCCSYSYAGNASASA [HC2049]
7.5 min
  furin cleavage Z-score: 0.949 (inactive)
15 min
  furin cleavage Z-score: 0.0975 (inactive)
30 min
  furin cleavage Z-score: -1.13 (inactive)

## CAMWECSQHLAGNASASA [HC1688]
7.5 min
  furin cleavage Z-score: 0.266 (inactive)
15 min
  furin cleavage Z-score: 1.15
30 min
  furin cleavage Z-score: 1.3

## CADTPCSGSWAGNASASA [HC1831]
7.5 min
  furin cleavage Z-score: -0.725 (inactive)
15 min
  furin cleavage Z-score: -0.574 (inactive)
30 min
  furin cleavage Z-score: -0.127 (inactive)

## CALGVRVCEKAGNASASA [HC1453]
7.5 min
  furin cleavage Z-score: -0.269 (inactive)
15 min
  furin cleavage Z-score: -0.873 (inactive)
30 min
  furin cleavage Z-score: -1.56 (inactive)

## CAIAAAGQLDAGNASASA [HC1640]
7.5 min
  furin cleavage Z-score: 0.168 (inactive)
15 min
  furin cleavage Z-score: -0.469 (inactive)
30 min
  furin cleavage Z-score: -1.87 (inactive)

## CAKRSRRIRPAGNASASA [FS-1461]
7.5 min
  furin cleavage Z-score: -0.256 (inactive)
15 min
  furin cleavage Z-score: 1.6
30 min
  furin cleavage Z-score: 0.134 (inactive)

## CAKRARVVREAGNASASA [FS-262]
7.5 min
  furin cleavage Z-score: 9.07 (active)
15 min
  furin cleavage Z-score: 8.16 (active)
30 min
  furin cleavage Z-score: 7.16 (active)

## CAKRLRRRREAGNASASA [FS-1224]
7.5 min
  furin cleavage Z-score: 6.7 (active)
15 min
  furin cleavage Z-score: 5.88 (active)
30 min
  furin cleavage Z-score: 4.7 (active)

## CASRDRRRREAGNASASA [FS-195]
7.5 min
  furin cleavage Z-score: 10.8 (active)
15 min
  furin cleavage Z-score: 10.8 (active)
30 min
  furin cleavage Z-score: 7.22 (active)
